7 molecules from PubChem BioAssay can be followed below.

The nature of assay [1]: yeast 75Q aggregation reduction – 75Q-TubU reporter (AID 1593). The settings on record: Yeast 75Q polyglutamine aggregation reporter.
Assay [2] can be described thus: restoration of touch response, mutant HTT neurons – whole organism, C. elegans mechanosensory neurons, N-terminal huntingtin (AID 1599). The conditions noted are these: C. elegans polyQ-huntingtin mechanosensory neurons, stronger effect = higher value.
Assay [3] in a line: blockers of cytochrome c efflux from mitochondria – biochemical, purified mitochondria (AID 1603).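 Also: mouse liver mitochondria challenged with calcium chloride; signal normalized to the plate average as 100%.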 The conditions noted are these: stronger effect = lower value.
Assay [4] can be described thus: polyglutamine aggregate formation blockers (AID 1604). The settings on record: polyglutamine-induced protein aggregation inhibition assay; stronger effect = higher value; tested at 2.5 µM.
The nature of assay [5]: glutamate transport activators, MN-1 cells, MN-1 cell line (AID 1612).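 Also: tested at 1 µM final; 0% = mean of DMSO vehicle wells on each plate; positive means more glutamate uptake than control and negative means less.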 The conditions noted are these: MN-1 motor neuron cells, stronger effect = higher value.
A short description of assay [6]: 75Q-TubH aggregate inhibition, S. cerevisiae, yeast (AID 1616). The conditions noted are these: S. cerevisiae 75Q-TubH polyglutamine aggregation suppression; stronger effect = higher value.
Assay [7] in a line: EMT-state selective cytotoxicity in co-culture – imaging, PC-3E GFP, TEM4-18 mCherry, primary screen (AID 1345086).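 As to all read-outs here: cells exposed to compound for 72 h before imaging.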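 As to red/green cell ratio (normalised): normalised mesenchymal count divided by normalised epithelial count so high means epithelial killing.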 The settings on record: PC-3E GFP / TEM4-18 mCherry co-culture, imaging cell counts, at 1 µM; for red/green cell ratio (normalised): actives lie on both sides.
Assay [8] deals with Aerobactin synthetase IucA (Klebsiella pneumoniae hvKP1). The experiment in a line: IucA enzyme inhibition, primary screen, biochemical, Spectrum library (AID 1346200; call rule not given here;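 also: 100% = wells without compound and 0% = wells lacking enzyme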). The conditions noted are these: malachite green pyrophosphate, A620, at 8 µM, stronger effect = lower value.
A short description of assay [9]: compounds altering viability of human ES cells (AID 493140; call rule not given here;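 also: cells exposed to compounds for four days before counting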). The settings on record: human embryonic stem cell survival screen; stronger effect = higher value.
Assay [10] is described as follows: P. berghei load reduction in hepatocytes – cell-based, HepG2, luciferase luminescence, HepG2 viability, primary screen (AID 624349; in the data active = parasite load remaining mostly below about 12%, no sharp cut-off; inactive = mostly above about 10%;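 also: 100% = mean of DMSO negative control wells on the same plate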). The conditions noted are these: P. berghei liver stage in HepG2, luciferase luminescence, concentration not given here; parasite load remaining: stronger effect = lower value; viability: measured here: HepG2 viability without parasites.
Assay [11] in a line: viability loss with induced miR-34 in A549 – imaging, A549 dox-inducible miR-34, nuclei and caspase counts, primary screen (AID 1347080;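 active = compounds whose cell count with miR-34 switched on is under 0.7 times the count with it off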). The conditions noted are these: A549 miR-34 inducible, Hoechst nuclei count, 48 h.
Assay [12] can be described thus: MELAS cybrid and Rieske KO viability enhancers – cell-based, MELAS cybrids, Rieske KO mouse fibroblasts, CellTiter-Glo, primary screen (AID 1508586;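 active = mean z-score across replicates of 1.96 or higher in either the MELAS or the Rieske mutant cell line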;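 also: z relative to plate mean and SD of compound and empty wells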). The conditions noted are these: low glucose.
Assay [13] addresses Mitogen-activated protein kinase 7 (Homo sapiens) (UniProt Q13164). The experiment in a line: Gal4-ERK5 driven luciferase induction – cell-based, HTS, primary screen (AID 1508626;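 active = luciferase signal above three times the same-plate solvent-only control wells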;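 also: luciferase driven by Gal4-ERK5 fusion binding five Gal4 sites before minimal TATA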). The settings on record: HeLa Gal4-ERK5 transactivation, 18 h, at 5 µM, stronger effect = higher value.
Assay [14] is described as follows: galactose survival enhancers in mitochondrial complex I cybrids – cell-based, galactose medium, ATP luminescence, primary screen (AID 1645843;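 active = z-score of at least 1.8 in each of two replicates, scored against plate mean and spread of sample wells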;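 also: positive z means more ATP and so rescue of galactose-driven cybrid death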). The conditions noted are these: complex I mutant cybrid cells, 72 h, stronger effect = higher value.
[15] abbreviates: measured here: epithelial PC-3E GFP cell survival.
The mark [16] stands for this setting: measured here: mesenchymal TEM4-18 mCherry cell survival.
[17] abbreviates: measured here: relative caspase fold change +Dox/-Dox.
[18] abbreviates: measured here: total cells with miR-34 induction, stronger effect = lower value.
Where [19] appears, read: measured here: total cells without miR-34 induction.
Where [20] appears, read: MELAS cybrid survival, CellTiter-Glo 48 h, stronger effect = higher value.
[21] abbreviates: Rieske KO mouse fibroblast survival, CellTiter-Glo 72 h.

Where “and” joins values, the source holds several entries; their conditions need not be identical. Identical values can stand only once. For some assays here: Measured potencies and affinities stand elsewhere. Calls of active or inactive are those of the source.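 The calls were made as follows, unless noted: active = compounds killing one labelled cell type while sparing the other, by normalised counts and ratio limits, not self-fluorescent; inactive = the rest.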

Chain of Mitogen-activated protein kinase 7 (Homo sapiens) (Q13164 whole entry, looked up, the tested form may be a part): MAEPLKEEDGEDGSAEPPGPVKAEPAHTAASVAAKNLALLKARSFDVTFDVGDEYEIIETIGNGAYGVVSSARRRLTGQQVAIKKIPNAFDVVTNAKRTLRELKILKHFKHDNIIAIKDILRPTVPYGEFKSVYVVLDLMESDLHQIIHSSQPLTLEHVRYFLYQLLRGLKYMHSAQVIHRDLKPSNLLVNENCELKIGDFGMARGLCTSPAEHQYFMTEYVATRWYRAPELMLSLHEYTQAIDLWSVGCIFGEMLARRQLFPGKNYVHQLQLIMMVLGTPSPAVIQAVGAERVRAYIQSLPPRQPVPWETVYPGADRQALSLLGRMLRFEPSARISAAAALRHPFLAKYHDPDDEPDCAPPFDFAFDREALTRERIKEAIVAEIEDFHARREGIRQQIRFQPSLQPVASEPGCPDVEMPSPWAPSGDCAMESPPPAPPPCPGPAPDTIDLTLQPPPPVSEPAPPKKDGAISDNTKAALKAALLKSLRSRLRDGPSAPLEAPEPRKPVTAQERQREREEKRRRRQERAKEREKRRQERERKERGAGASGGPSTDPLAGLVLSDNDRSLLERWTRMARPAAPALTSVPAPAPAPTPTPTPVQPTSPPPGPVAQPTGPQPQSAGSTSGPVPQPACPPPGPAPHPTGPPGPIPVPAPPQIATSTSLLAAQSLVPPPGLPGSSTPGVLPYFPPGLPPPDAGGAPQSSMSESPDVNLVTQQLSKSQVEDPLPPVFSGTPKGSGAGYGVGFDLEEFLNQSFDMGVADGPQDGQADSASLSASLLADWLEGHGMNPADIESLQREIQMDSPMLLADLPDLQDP

Molecule `CC(C)=CCCC1(C)C=Cc2c(O)c3c(c(CC=C(C)C)c2O1)OC12C(=CC4CC1C(C)(C)OC2(C/C=C(/C)C(=O)O)C4=O)C3=O` (stereo not given) gave a score in assay [1] of 0.45. In [2], this molecule showed a rescue above control of -1.66. In assay [3], the cytochrome c release ratio was found to be 3.17. The inhibition of aggregation in assay [4] came out at 100%. Besides, the glutamate uptake change in assay [5] was -92.9%. The molecule also yielded an aggregation suppression score in [6] of 0.449. The red/green cell ratio (normalised) in assay [7] was 1.03 (inactive). Besides, the normalised cell number in [7] (setting [15]) came to 1.09; in assay [7] (setting [16]) it was 1.13. Besides, the activity remaining in assay [8] is 120% (inactive).
As usually defined, the viability is a read-out of living cells in per cent, often relative to untreated cells. For `CN(C)Cc1c[nH]c2ccccc12`, in assay [9], the survival was 7.33 (inactive). Besides, the parasite load remaining in [10] was 169% (inactive) and 78.1% (inactive). Moreover, in [10], the viability was 115% and 79.2%. Further, the red/green cell ratio (normalised) in assay [7] is 1.08 (inactive). In addition, the normalised cell number turned out to be 0.84 in assay [7] (setting [15]) and 0.9 in assay [7] (setting [16]). The fold change was 0.891 (inactive) and 0.984 (inactive) in assay [11] (stronger effect = lower value); 2.07 and 0.28 in assay [11] (setting [17]). Also, the cell count in assay [11] (setting [18]) was 8410 and 7970; in assay [11] (setting [19]) it was 9440 and 8100. For the same molecule, the values for the z-score in assay [12] (setting [20]) and in assay [12] (setting [21]) were -0.265 (inactive) and 0.0463, respectively.
`C[C@H]1O[C@H](OC2[C@@H](O)[C@@H](O)C(O)[C@H](O)[C@H]2O)[C@@H](N)C[C@@H]1N=C(N)C(=O)O` (stereo not given in full): the parasite load remaining in assay [10] is 61.4% (inactive). In addition, the viability in [10] came out at 141%. In addition, the red/green cell ratio (normalised) in assay [7] is 1.07 (inactive). The normalised cell number is 1 in assay [7] (setting [15]) and 1.07 in assay [7] (setting [16]). Further, the values for the fold change in [11] (stronger effect = lower value) and in assay [11] (setting [17]) were 0.847 (inactive) and 1.18, respectively. The cell count in assay [11] (setting [18]) was 8950; in assay [11] (setting [19]), 10600. Besides, the z-score is -0.576 (inactive) in [12] (setting [20]), -0.393 in [12] (setting [21]) and 0.075 (inactive) in assay [14]. Further, the luciferase signal in assay [13] was 128 AU (inactive).
Molecule `CC(=O)OCC1=C(C(=O)O)N2C(=O)[C@@H](NC(=O)CCCC(N)C(=O)O)C2SC1` (stereo not given in full) displayed a score in [1] of 1.28. Moreover, in [3], the cytochrome c release ratio amounted to 1.12. Moreover, the inhibition of aggregation in assay [4] stood at 39.4%. Further, in [5], the glutamate uptake change is 3.72%. Further, the aggregation suppression score in assay [6] was 1.03. Moreover, the parasite load remaining in [10] is 94.5% (inactive). In addition, in assay [10], the viability is 67%. In [7], the red/green cell ratio (normalised) is 0.94 (inactive). Also, the normalised cell number in assay [7] (setting [15]) was 1.04; in assay [7] (setting [16]) it was 0.98. Also, the activity remaining in assay [8] is 111% (inactive).
For `OCC(O)[C@H]1O[C@@H]2O[C@H](C(Cl)(Cl)Cl)O[C@@H]2[C@H]1O` (stereo not given in full), the red/green cell ratio (normalised) in [7] was 0.83 (inactive). In addition, the normalised cell number in assay [7] (setting [15]) worked out at 1.02; in [7] (setting [16]), 0.85. For the same molecule, the figures for the fold change in assay [11] (stronger effect = lower value) and in assay [11] (setting [17]) were 0.871 (inactive) and 0.819, respectively. In addition, the cell count in assay [11] (setting [18]) is 8180; in assay [11] (setting [19]) it was 9390.
As to `C=C(C)C1CNC(C(=O)O)C1CC(=O)O` (stereo not given), in assay [10], the parasite load remaining was 103% (inactive) and the viability worked out at 86.2%. Moreover, the red/green cell ratio (normalised) in [7] was 0.79 (inactive). This molecule also came in with a normalised cell number in assay [7] (setting [15]) of 0.92. Moreover, the normalised cell number in assay [7] (setting [16]) was 0.73. Besides, the activity remaining in assay [8] is 96.1% (inactive).
`COc1cc2c3cc1Oc1c(OC)c(OC)cc4c1[C@@H](Cc1cccc(c1)Oc1ccc(c(O)c1)C[C@@H]3N(C)CC2)N(C)CC4`: in [10], the parasite load remaining was 114% (inactive) and the viability came out at 67.7%. In addition, the red/green cell ratio (normalised) in assay [7] was 1.03 (inactive). Moreover, the normalised cell number in assay [7] (setting [15]) was determined as 0.83. In assay [7] (setting [16]), this molecule showed a normalised cell number of 0.86. The activity remaining in assay [8] was 112% (inactive).
